compound,measurement,setting,value
Cc1ccc(-c2cc(-c3c[nH]nc3-c3ccccn3)ccn2)cc1 [GW684088],Kinases covered,MINK1,MINK1
COc1cc2ncnc(Nc3ccc(F)c(Cl)c3)c2cc1O[C@H]1CC[C@H](N)CC1 [BIBW3133BS],Kinases covered,MKNK1,MKNK1
CCCc1cc(N2CCCN(C)CC2)nc2sc3c(N)ncnc3c12 [BI00604564],Kinases covered,MKNK2,MKNK2
CNc1nc(Nc2ccc(C(=O)N3CCOCC3)cc2OC)nc2[nH]cc(Cl)c12 [JH-II-127],Kinases covered,MLCK,MLCK
CCn1c(-c2nonc2N)nc2cncc(CNC3CCNCC3)c21 [SB-747651A],Kinases covered,MSK1,MSK1
COc1ccc(-c2cc3c(C)nc(N)nc3n([C@H]3CC[C@H](O)CC3)c2=O)cn1 [PFE-PKIS 40],Kinases covered,MTOR,MTOR
COc1ccc(-c2cc3c(C)nc(N)nc3n([C@H]3CC[C@H](OCCO)CC3)c2=O)cn1 [PFE-PKIS 29],Kinases covered,MTOR,MTOR
Nc1ncnc2occ(-c3ccc(NC(=O)Nc4cc(C(F)(F)F)ccc4F)cc3)c12 [GW770249X],Kinases covered,MUSK,MUSK
CNC(=O)c1c(F)cccc1Nc1nc(Nc2cc3c(cc2OC)CCN3C(=O)CN(C)C)nc2[nH]ccc12 [GSK1838705],Kinases covered,MYLK,MYLK
C[C@@H](Oc1cc(-n2cnc3ccc(CN4CCN(C)CC4)cc32)sc1C(N)=O)c1ccccc1C(F)(F)F [GSK461364],Kinases covered,NEK2,NEK2
C[C@@H](Oc1cc(-n2cnc3ccc(OC4CCN(C)CC4)cc32)sc1C(N)=O)c1ccccc1Cl [GSK579289A],Kinases covered,NEK2,NEK2
same,Kinases covered,NEK9,NEK9
CC(C)C(=O)N[C@@H]1CCN(C(=O)Nc2nc3c(s2)-c2nc(-c4ccccc4Cl)ncc2CC3)C1 [BI00047804],Kinases covered,NEK3,NEK3
same,Kinases covered,NEK5,NEK5
CCOc1ccc2c(-c3ccnc(Nc4cc(OC)cc(C(F)(F)F)c4)n3)cnn2n1 [GW807982X],Kinases covered,NEK6,NEK6
COc1cc2ncn(-c3cc(O[C@H](C)c4ccccc4Cl)c(C(N)=O)s3)c2cc1OC [GSK237701A],Kinases covered,NEK9,NEK9
Cc1cn(-c2cc(NC(=O)c3ccc4c(c3)CN(c3cncnc3)C[C@@H]4C)cc(C(F)(F)F)c2)cn1 [D2202-1],Kinases covered,NTRK2,NTRK2
COc1ccccc1-c1cc(/C=C2\C(=O)Nc3ncc(Br)cc32)cc(Br)c1O [GW442130X],Kinases covered,NTRK3,NTRK3
CC(=O)c1cccc(NC(=O)NC2CCN(c3ccnc(Nc4ccc(F)cc4)n3)C2)c1 (stereo not drawn) [GSK1379710],Kinases covered,NTRK3,NTRK3
C[C@@H]1CCNC(=O)c2cc3ccc(C(=O)Nc4nc5ccccc5n4CCCN(C)C)cc3n21 [BI00645435],Kinases covered,NUAK2,NUAK2
CCC(=O)Nc1cccc(Oc2nc(Nc3ccc(N4CCN(C)CC4)cc3OC)ncc2Cl)c1 [WZ4003],Kinases covered,NUAK2,NUAK2
